Assay results from the supplement of paper PMC10849652.
Of roughly 7,900 targets only a part is listed; those with a hit were picked by preference. About 0.6% of all pairs of compound and target were hits.

Experiments:
Test in all cases: log2 fold change, soluble protein after heating vs DMSO (PISA); higher = thermal stabilisation; K562 cells, 10 uM, 30 min; active = over 0.2 and 3.5 SD of the protein, either way, in both replicates (recomputed)
[1] = compound: C1=CC=C(C=C1)[C@H](COC2=CC3=C(C=C2)NC(=O)N3)NC(=O)C4=CC=CN(C4=O)CC5=CC(=C(C=C5)F)F
Summary of the method: (§1)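 For each measurement, 10 μM compound was applied for 30 min to K562 cells at 2×10^6 cells/mL. Aliquots were heated for 3 min across 48°C-58°C, pooled, and extracted in PBS with 0.5% NP-40 at 4°C; the supernatant after 21,000xg for 90 min was soluble protein. This was quantified by TMTpro 16plex LC-MS/MS with channel sums equalised, and thermal stability was reported relative to control samples from duplicates, on a log2 fold-change scale.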

[2] = compound: CC1=C(SC2=C1C(=N[C@H](C3=NN=C(N32)C)CC(=O)N)C4=CC=C(C=C4)Cl)C
Summary of the method: as §1

[3] = compound: CC1=C2C(=CC=C1)N=C(N(C2=O)C3=CC=CC=C3C)CN4C=NC5=C(N=CN=C54)N
Summary of the method: as §1

[4] = compound: Cc1sc2c(c1C)C(c1ccc(Cl)cc1)=N[C@@H](CC(=O)OC(C)(C)C)c1nnc(C)n1-2
Summary of the method: as §1

[5] = compound: c1ccc([C@@H]2C[C@H]2NC2CCNCC2)cc1
Summary of the method: as §1

Measured: log2 fold change

GLYR1 (UniProt Q49A26)
inactive: [1] 0.147 | [2] 0.054 | [3] -0.016 | [4] 0.058 | [5] 0.067

GCC2 (UniProt Q8IWJ2)
inactive: [1] -0.027 | [2] -0.116 | [3] 0.004 | [4] 0.066 | [5] -0.059

HEATR3 (UniProt Q7Z4Q2)
inactive: [1] -0.073 | [2] -0.014 | [3] 0.026 | [4] 0.004 | [5] -0.04

FEN1 (UniProt P39748)
inactive: [1] -0.198 | [2] 0.097 | [3] 0.157 | [4] -0.009 | [5] -0.043

GBA2 (UniProt Q9HCG7)
inactive: [1] 0.099 | [2] 0.012 | [3] 0.017 | [4] 0.034 | [5] 0.023

FBXO42 (UniProt Q6P3S6)
inactive: [1] -0.022 | [2] 0.017 | [3] 0.094 | [4] 0.141 | [5] 0.077

GHDC (UniProt Q8N2G8)
inactive: [1] 0.061 | [2] 0.016 | [3] 0.022 | [4] 0.031 | [5] -0.019

GTF2E1 (UniProt P29083)
inactive: [1] -0.086 | [2] 0.089 | [3] 0.136 | [4] -0.052 | [5] 0.034

GALK1 isoform 2 (UniProt P51570)
Chain of UniProt P51570 (P51570 whole entry, looked up): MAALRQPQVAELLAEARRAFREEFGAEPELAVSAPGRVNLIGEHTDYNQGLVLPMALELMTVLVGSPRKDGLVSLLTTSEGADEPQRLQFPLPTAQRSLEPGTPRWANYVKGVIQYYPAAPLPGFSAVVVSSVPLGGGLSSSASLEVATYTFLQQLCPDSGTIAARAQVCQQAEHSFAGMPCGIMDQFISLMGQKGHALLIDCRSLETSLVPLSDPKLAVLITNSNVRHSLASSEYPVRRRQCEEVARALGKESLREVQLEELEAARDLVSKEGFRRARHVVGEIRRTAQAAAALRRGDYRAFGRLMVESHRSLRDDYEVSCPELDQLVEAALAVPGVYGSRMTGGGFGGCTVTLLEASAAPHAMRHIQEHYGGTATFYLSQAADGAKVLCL
inactive: [1] -0.02 | [2] 0.016 | [3] -0.065 | [4] -0.024 | [5] -0.007

GLUD2 (UniProt P49448)
inactive: [1] 0.026 | [2] 0.061 | [3] -0.029 | [4] 0.047 | [5] -0.005

HIP1 (UniProt O00291)
inactive: [1] 0.137 | [2] -0.009 | [3] 0.106 | [4] 0.019 | [5] 0.045

GOLGB1 isoform 2 (UniProt Q14789)
inactive: [1] 0.045 | [2] -0.024 | [3] 0.018 | [4] 0.013 | [5] 0.045

ICAM1 (UniProt P05362)
Chain of UniProt P05362 (P05362 whole entry, looked up): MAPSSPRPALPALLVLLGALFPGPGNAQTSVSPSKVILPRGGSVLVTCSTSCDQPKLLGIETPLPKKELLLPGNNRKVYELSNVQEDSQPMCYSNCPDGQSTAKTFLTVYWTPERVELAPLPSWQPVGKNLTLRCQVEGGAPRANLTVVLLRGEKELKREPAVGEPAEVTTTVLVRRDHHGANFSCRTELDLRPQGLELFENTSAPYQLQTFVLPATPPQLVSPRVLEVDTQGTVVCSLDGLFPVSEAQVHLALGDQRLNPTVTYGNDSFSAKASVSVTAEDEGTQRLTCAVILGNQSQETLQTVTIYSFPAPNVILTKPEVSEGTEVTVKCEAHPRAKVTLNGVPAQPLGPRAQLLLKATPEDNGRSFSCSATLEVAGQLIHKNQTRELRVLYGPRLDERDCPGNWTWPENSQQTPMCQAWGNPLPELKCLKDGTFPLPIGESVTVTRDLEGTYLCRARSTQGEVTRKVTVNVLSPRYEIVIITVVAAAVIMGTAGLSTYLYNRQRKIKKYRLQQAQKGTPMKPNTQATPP
inactive: [1] -0.005 | [2] 0.021 | [3] 0.049 | [4] 0.012 | [5] 0.031

FBXO3 (UniProt Q9UK99)
inactive: [1] 0.006 | [2] -0.03 | [3] 0.033 | [4] 0.055 | [5] 0.127

GNL1 (UniProt P36915)
Chain of UniProt P36915 (P36915 whole entry, looked up): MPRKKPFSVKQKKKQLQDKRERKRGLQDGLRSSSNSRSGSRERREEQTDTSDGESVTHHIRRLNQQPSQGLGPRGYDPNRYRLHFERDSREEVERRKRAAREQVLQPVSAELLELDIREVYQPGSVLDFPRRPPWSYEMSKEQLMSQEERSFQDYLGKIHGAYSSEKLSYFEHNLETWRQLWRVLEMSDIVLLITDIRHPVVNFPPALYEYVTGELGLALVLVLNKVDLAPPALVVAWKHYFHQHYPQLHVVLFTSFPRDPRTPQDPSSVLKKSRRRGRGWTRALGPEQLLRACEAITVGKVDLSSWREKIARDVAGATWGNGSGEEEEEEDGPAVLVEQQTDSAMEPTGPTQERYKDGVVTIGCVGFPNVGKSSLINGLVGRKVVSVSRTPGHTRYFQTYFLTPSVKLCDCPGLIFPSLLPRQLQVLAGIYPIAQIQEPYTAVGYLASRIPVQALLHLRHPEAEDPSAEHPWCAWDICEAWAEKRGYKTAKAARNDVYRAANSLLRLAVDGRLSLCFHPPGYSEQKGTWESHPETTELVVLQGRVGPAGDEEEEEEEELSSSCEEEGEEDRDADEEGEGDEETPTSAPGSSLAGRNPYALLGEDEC
inactive: [1] -0.042 | [2] -0.007 | [3] 0.099 | [4] -0.037 | [5] -0.038

HAT1 (UniProt O14929)
inactive: [1] 0.009 | [2] -0.005 | [3] 0.007 | [4] -0.101 | [5] -0.05

GLUD1 (UniProt P00367)
inactive: [1] 0.046 | [2] 0.065 | [3] -0.004 | [4] 0.071 | [5] -0.03

GTF3C5 isoform 3 (UniProt Q9Y5Q8)
inactive: [1] -0.097 | [2] -0.082 | [3] 0.103 | [4] 0.049 | [5] -0.159

HEXA (UniProt P06865)
inactive: [1] 0.042 | [2] -0.004 | [3] 0.052 | [4] -0.018 | [5] 0.024

HECTD1 (UniProt Q9ULT8)
Chain of UniProt Q9ULT8 (Q9ULT8 whole entry, looked up): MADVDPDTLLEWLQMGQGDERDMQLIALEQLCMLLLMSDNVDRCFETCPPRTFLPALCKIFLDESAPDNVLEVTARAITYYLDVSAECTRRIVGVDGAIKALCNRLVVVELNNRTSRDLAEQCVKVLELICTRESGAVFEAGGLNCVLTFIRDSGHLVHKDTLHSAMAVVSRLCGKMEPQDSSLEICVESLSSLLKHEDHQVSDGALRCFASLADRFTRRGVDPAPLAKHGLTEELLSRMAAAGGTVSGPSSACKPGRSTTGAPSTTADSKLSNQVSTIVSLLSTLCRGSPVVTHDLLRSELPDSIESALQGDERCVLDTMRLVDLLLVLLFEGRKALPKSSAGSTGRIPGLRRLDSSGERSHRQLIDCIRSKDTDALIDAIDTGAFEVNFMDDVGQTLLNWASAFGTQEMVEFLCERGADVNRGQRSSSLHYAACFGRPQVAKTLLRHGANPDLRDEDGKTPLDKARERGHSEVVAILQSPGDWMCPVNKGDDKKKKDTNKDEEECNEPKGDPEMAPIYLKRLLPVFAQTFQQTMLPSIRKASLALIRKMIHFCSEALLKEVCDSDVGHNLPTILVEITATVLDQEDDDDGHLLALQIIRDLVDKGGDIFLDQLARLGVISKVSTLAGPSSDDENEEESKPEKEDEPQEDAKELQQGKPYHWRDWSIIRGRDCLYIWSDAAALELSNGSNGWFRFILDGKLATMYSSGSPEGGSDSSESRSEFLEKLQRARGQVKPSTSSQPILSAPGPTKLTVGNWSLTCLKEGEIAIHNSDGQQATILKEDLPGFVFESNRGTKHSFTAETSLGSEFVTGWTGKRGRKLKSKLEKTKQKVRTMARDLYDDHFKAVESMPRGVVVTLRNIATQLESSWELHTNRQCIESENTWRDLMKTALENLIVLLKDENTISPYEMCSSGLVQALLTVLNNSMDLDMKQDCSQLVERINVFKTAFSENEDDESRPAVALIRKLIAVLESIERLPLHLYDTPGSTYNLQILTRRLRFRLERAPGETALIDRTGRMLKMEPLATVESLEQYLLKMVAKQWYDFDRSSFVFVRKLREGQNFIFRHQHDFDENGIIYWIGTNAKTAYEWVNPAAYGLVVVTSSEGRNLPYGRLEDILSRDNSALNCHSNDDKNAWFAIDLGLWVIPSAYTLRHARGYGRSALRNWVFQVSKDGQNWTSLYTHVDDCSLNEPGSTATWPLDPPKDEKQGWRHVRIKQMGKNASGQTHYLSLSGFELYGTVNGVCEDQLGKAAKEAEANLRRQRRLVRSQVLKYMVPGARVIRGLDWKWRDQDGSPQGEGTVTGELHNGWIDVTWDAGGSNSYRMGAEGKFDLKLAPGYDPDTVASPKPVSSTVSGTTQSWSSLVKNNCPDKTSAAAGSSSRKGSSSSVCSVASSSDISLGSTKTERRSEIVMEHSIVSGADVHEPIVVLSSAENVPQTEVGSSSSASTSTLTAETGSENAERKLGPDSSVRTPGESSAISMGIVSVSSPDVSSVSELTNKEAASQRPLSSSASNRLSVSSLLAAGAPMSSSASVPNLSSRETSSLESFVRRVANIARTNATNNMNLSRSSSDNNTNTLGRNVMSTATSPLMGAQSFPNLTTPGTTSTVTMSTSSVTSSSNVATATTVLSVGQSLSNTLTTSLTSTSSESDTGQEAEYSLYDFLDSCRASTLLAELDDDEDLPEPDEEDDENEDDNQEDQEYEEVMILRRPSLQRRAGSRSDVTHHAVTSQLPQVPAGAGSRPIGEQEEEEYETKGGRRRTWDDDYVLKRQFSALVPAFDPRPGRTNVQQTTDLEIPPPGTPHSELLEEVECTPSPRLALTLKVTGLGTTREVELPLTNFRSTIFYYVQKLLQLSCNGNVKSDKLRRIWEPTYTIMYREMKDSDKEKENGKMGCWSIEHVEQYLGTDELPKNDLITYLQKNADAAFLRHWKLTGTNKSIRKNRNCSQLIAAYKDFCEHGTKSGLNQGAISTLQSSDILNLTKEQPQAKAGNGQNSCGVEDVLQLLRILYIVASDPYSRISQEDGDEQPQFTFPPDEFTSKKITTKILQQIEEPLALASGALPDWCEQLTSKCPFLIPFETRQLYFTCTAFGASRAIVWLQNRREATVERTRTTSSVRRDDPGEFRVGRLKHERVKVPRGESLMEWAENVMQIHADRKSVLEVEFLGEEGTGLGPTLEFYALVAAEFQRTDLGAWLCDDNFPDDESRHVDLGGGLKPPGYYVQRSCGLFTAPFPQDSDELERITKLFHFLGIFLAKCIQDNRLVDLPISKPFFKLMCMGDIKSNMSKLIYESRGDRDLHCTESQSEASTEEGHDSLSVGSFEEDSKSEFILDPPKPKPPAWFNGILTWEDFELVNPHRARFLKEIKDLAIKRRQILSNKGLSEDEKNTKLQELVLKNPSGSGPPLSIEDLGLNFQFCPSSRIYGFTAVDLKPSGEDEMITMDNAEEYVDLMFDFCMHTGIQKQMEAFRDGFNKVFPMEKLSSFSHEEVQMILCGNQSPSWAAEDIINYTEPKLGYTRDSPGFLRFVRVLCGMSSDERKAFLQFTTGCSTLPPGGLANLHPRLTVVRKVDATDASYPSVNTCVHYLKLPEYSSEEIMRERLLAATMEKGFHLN
inactive: [1] 0.009 | [2] 0 | [3] 0.098 | [4] 0.051 | [5] -0.004

GINS2 (UniProt Q9Y248)
Chain of UniProt Q9Y248 (Q9Y248 whole entry, looked up): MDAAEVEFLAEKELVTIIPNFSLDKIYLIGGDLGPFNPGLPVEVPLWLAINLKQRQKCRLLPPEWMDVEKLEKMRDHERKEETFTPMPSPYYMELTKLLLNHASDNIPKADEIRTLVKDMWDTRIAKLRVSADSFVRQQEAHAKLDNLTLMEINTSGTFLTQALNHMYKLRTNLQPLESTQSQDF
inactive: [1] -0.011 | [2] 0.102 | [3] 0.115 | [4] -0.033 | [5] -0.026

GABPA (UniProt Q06546)
Chain of UniProt Q06546 (Q06546 whole entry, looked up): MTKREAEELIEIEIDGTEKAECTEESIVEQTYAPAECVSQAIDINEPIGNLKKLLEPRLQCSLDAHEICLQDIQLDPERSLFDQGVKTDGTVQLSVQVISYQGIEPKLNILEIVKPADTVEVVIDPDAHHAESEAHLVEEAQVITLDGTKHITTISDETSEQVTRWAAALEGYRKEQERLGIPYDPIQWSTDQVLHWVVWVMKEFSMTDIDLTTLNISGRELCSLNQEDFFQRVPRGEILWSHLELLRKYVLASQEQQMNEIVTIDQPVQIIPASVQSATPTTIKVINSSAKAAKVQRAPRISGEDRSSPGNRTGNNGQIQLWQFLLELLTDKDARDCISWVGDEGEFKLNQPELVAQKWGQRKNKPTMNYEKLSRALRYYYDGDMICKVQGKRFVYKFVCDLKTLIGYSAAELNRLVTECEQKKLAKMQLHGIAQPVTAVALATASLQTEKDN
inactive: [1] -0.001 | [2] 0.005 | [3] 0.149 | [4] -0.01 | [5] -0.041

GALNT2 (UniProt Q10471)
inactive: [1] 0.008 | [2] 0.057 | [3] 0.001 | [4] 0.007 | [5] -0.004

HMGN2 (UniProt P05204)
inactive: [1] -0.099 | [2] -0.056 | [3] -0.033 | [4] 0.021 | [5] 0.07
